Drawing on PubChem BioAssay (Tox21), this text covers Potency for 40 compounds.

Inconclusive results are not listed. A call without a number means that no potency is given here. The source made the active and inactive calls. Calls follow the shape of the dose curve; as a rule, active = well fitted inhibition curve with a large enough effect in the signal ratio in the repeat runs; inconclusive = weak or mixed curves, or effect the other way; inactive = flat fitted curve, though single readings scatter; the % refers to the signal ratio.
Potency is read from the fitted curve at half-maximal effect.

This assay can be described thus: qHTS assay for small molecule disruptors of the mitochondrial membrane potential (AID 720635). As to conditions: HepG2 mitochondrial membrane potential, Mito-MPS dye ratio; series mostly up to 83.2 µM. The source says:
U.S. Tox21 Program National Center for Advancing Translational Sciences [NCATS] NIH Chemical Genomics Center [NCGC] U.S. Environmental Protection Agency [EPA] National Institutes of Environmental Health Sciences [NIEHS] National Toxicology Program [NTP] U.S. Food and Drug Administration [FDA] Tox21 Assay Overview: Mitochondrial membrane potential (MMP), one of the parameters for mitochondrial function, is generated by mitochondrial electron transport chain that creates an electrochemical gradient by a series of redox reactions. This gradient drives the synthesis of ATP, a crucial molecule for various cellular processes. Measuring MMP in living cells is commonly used to assess the effect of chemicals on mitochondrial function. […] The dye accumulates in the mitochondria of healthy cells as aggregates, with red fluorescence. The mitochondrial potential collapses and the dye can no longer accumulate in the mitochondria and remains in the cytoplasm in monomers, with green fluorescence.
Tox21 Assay Protocol Summary: 2,000 HepG2 cells in 5 uL/well were dispensed into black, clear-bottom 1536-well plates using a Multidrop Combi (Thermo Scientific) dispenser. The assay plates were incubated overnight at 37C to allow cells to attach to the wells, followed by the transfer of 23 nL compound or DMSO vehicle by a pin tool (Kalypsys). The plates were incubated for 1 hr at 37C and 5% CO2, followed by the addition of 5 uL of 2X Mito-MPS dye (BD Biosciences) into each well using Flying Reagent Dispenser (Aurora Discovery) and then following 30 min incubation at 37C. Fluorescence intensity (490nm excitation and 535nm emission for monomers; and 540nm excitation and 590nm emissions for aggregates) was measured using an Envision plate reader.
A general note: Quantitative high-throughput screening tests each substance at several concentrations.
As to `C[N+]1(CCCCC[N+]2(C)CCCC2)CCCC1`, the Potency result was “inactive”.
Under `COc1ccc([C@@H]2CC(=O)c3c(O)cc(O[C@@H]4O[C@H](CO[C@@H]5O[C@@H](C)[C@H](O)[C@@H](O)[C@H]5O)[C@@H](O)[C@H](O)[C@H]4O)cc3O2)cc1O` stands “inactive”; under `O=C1c2c(O)cccc2[C@H]([C@@H]2O[C@H](CO)[C@@H](O)[C@H](O)[C@H]2O)c2cc(CO)cc(O)c21`, “inactive”.
In the case of `CNC(=O)OCc1cccc(COC(=O)NC)n1` it was “inactive”; in that of `NC(=O)CC[C@@H]1NC(=O)[C@H](Cc2ccccc2)NC(=O)[C@H](Cc2ccc(O)cc2)NC(=O)[C@@H](N)CSSC[C@@H](C(=O)N2CCC[C@H]2C(=O)N[C@@H](CCCN=C(N)N)C(=O)NCC(N)=O)NC(=O)[C@H](CC(N)=O)NC1=O`, “inactive”.
As for `C[C@@H]1C[C@H]2[C@@H]3C[C@H](F)C4=CC(=O)C=C[C@]4(C)[C@@]3(Cl)[C@@H](O)C[C@]2(C)[C@H]1C(=O)COC(=O)C(C)(C)C`, the Potency entry is “inactive”.
In the case of `CC(=O)Nc1ccc(OC(C)=O)cc1` it was “inactive”; in that of `C=C1C(=C/C=C2\CCC[C@]3(C)[C@@H]([C@H](C)CCCC(C)C)CC[C@@H]23)C[C@@H](O)C[C@@H]1O`, 29.8 µM (active).
In the case of `CCN(CC)C(=O)c1cccnc1` it was “inactive”; in that of `COc1cc2c(cc1OC)[C@@H](Cc1cc(OC)c(OC)c(OC)c1)[N+](C)(CCCOC(=O)CC/C=C/CCC(=O)OCCC[N+]1(C)CCc3cc(OC)c(OC)cc3[C@H]1Cc1cc(OC)c(OC)c(OC)c1)CC2` (stereo not given in full), “inactive”; in that of `CC(=O)NC[C@H]1CN(c2ccc(N3CCOCC3)c(F)c2)C(=O)O1`, “inactive”.
Under `Oc1ccc(Cl)c2c1CCC2` stands 24.8 µM (active); under `CCc1ncnc2cc(OC)c(OC)cc12`, “inactive”.
As to `O=C1CCCCCCCCCCCCCC1`, the Potency is 48.6 µM (active).
In the case of `N[C@H](C(=O)O)[C@@H]1CC(Cl)=NO1` it was “inactive”.
In the case of `O=c1[nH]c(=O)n([C@H]2C[C@H](O)[C@@H](CO)O2)cc1/C=C/Br` it was “inactive”; in that of `NCC1CCC(C(=O)O)CC1` (stereo not given), “inactive”; in that of `C/C(=C(/CCO)SSCC1CCCO1)N(C=O)Cc1cnc(C)nc1N` (stereo not given), “inactive”.
Under `COC(=O)C(CN)c1c[nH]c2ccc(OC)cc12` (stereo not given) stands “inactive”.
For `CC1(C)S[C@@H]2[C@H](N3C(=O)C(c4ccccc4)NC3(C)C)C(=O)N2[C@H]1C(=O)O` (stereo not given in full), the Potency entry was “inactive”.
For `Cc1c(O)c(=O)ccn1C`, the Potency result is “inactive”.
Under `CC[C@@H](C(=O)[C@@H](C)[C@@H](O)[C@H](C)CCc1ccc(C)c(O)c1C(=O)O)[C@H]1O[C@](CC)([C@H]2CC[C@](O)(CC)[C@H](C)O2)C[C@@H]1C` stands 1.06 µM (active); under `NC(=O)c1cc[n+](CC2=C(C(=O)O)N3C(=O)[C@@H](NC(=O)C(c4ccccc4)S(=O)(=O)[O-])[C@H]3SC2)cc1` (stereo not given in full), “inactive”; under `CC(=O)OCC(=O)[C@@]1(O)CC[C@H]2[C@@H]3C[C@H](C)C4=CC(=O)C=C[C@]4(C)[C@H]3[C@@H](O)C[C@@]21C`, “inactive”.
In the case of `CN1C(C(=O)Nc2ccccn2)C(=O)c2sc(Cl)cc2S1(=O)=O` (stereo not given) it was 8.41 µM (active); in that of `CN[C@H]1CC[C@@H](c2ccc(Cl)c(Cl)c2)c2ccc(S(N)(=O)=O)cc21`, 8.63 µM (active); in that of `CCc1cn([C@H]2C[C@H](O)[C@@H](CO)O2)c(=O)[nH]c1=O`, “inactive”.
Under `CCCC(CCC)C(=O)OC1C[C@H]2CC[C@@H](C1)[N+]2(C)C` (stereo not given in full) stands “inactive”; under `NC(N)=NCCCCN=C(N)N`, “inactive”; under `NC[C@H]1O[C@H](O[C@H]2[C@H](O)[C@@H](O[C@H]3O[C@H](CO)[C@@H](O)[C@H](N)[C@H]3O)[C@H](N)C[C@@H]2N)[C@H](N)C[C@@H]1O`, “inactive”.
`OCC1(CO)COC(C(Cl)(Cl)Cl)OC1`: the Potency result was “inactive”.
In the case of `OCCCNc1ccccc1` it was “inactive”; in that of `NC(N)=NCC1COC2(CCCCC2)O1` (stereo not given), “inactive”; in that of `CC(C)c1ncc([N+](=O)[O-])n1C`, “inactive”.
In the case of `C[N+](C)(C)CCOP(=O)(O)OP(=O)([O-])OC[C@H]1O[C@@H](n2ccc(N)nc2=O)[C@H](O)[C@@H]1O` it was “inactive”.
Under `CS(=O)(=O)c1ccc([C@@H](O)[C@@H](COC(=O)CN)NC(=O)C(Cl)Cl)cc1` stands “inactive”; under `CC/C=C\C/C=C\C/C=C\C/C=C\C/C=C\CCCC(=O)O`, “inactive”; under `C=CCN1C(=O)C(CC(C)C)NC1=S` (stereo not given), “inactive”.
With `O=C(O)c1cc(=O)c2c3nc4ccccc4oc-3cc(=O)c2[nH]1`, the Potency was 21.1 µM (active).
For `CC1(C)S[C@@H]2[C@H](NC(=O)[C@@H](NC(=O)N3CCNC3=O)c3ccccc3)C(=O)N2[C@H]1C(=O)O`, the Potency entry is “inactive”.
